Screens: PubChem, National Center for Advancing Translational Sciences (NCATS)
p53null 32C kill = p53 null cell cytotoxicity, permissive temperature; AID 903; Potency, µM (top dose mostly 46.1 µM), inactives show top-dose activity change, negative = cytotoxicity, usual class: cytotoxic; 55,000 compounds, 0.62% hits; H1299-neo p53 null cells, ATP luminescence, 24 h, 32C;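 note: potency is the fitted concentration of half-maximal effect; 0% = DMSO only and -100% = full killing by 100 µM tamoxifen; nearly all actives have a fitted effect of over 55% in size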
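Overnight 37C seeding (600 cells/well) of H1299-neo preceded a 24 hr, 32C exposure to compounds up to 46 uM. ATP levels, read by luminescence after 20 min at RT, indicated surviving cells.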
p53null 39C tox = selectivity test: cytotoxicity in p53 null cells, nonpermissive temperature; H1299 p53-null (neo) cells, 39C, ATPlite viability, 24 h; Potency, µM (highest dose often 46.1 µM), for the others: top-dose activity, negative = cell killing, actives largely listed as cytotoxic; 55,000 compounds, 0.97% hits; AID 904;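 note: potency is the fitted concentration of half-maximal effect; 0% = DMSO only and -100% = full killing by 100 µM tamoxifen; nearly all actives have a fitted effect of over 50% in size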
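Cells seeded at 600/well, 37C overnight. Compound added (up to 46 uM), plates shifted to 39C for 24 hr. ATPlite added, luminescence read after 20 min at room temperature.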
OvCa metastasis = ovarian cancer metastasis inhibition, 3D TME model. 46,000 compounds, 0.1% hits. SKOV3ip1-GFP adhesion/invasion on 3D omental model, fluorescence. AID 1963576. Potency, µM (highest dose often 45.8 µM), for the others: at the highest dose activity change, negative = inhibition, usual class: inhibitors;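 note: potency is the fitted concentration of half-maximal effect; plate controls were DMSO wells for no effect and tomatine positive control wells for full effect; nearly all actives have a fitted effect of over 65% in size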
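Primary human omental fibroblast/mesothelial 3D culture pre-formed 48 h. SKOV3ip1-GFP cells added with compounds (0.36-46 umol/L), incubated 2 h RT/16 h 37 C, fixed; GFP cells quantified at 488/509 nm.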
S16 viability = toxic to S16 Pmp22-F2sN Schwann cells; S16 Pmp22-F2sN Schwann cells viability, CellTiter-Glo, 24 h; Potency, µM (titrated, usually from 57.5 µM), for the others: at the highest dose activity change, negative = cytotoxicity, actives largely listed as cytotoxic; 43,000 compounds, 0.48% hits; AID 1508642; note: potency is the fitted concentration of half-maximal effect; % is set by controls: 0 for no effect and ±100 for the full control effect; nearly all actives have a fitted effect of over 65% in size
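Used to flag compounds lowering reporter output through toxicity, this quantitative HTS measures ATP-based CellTiter-Glo luminescence in S16 Pmp22-F2sN Schwann cells after 24 h compound exposure at 37C.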
PMP22 txn prim = modulates PMP22 transcription in S16 Schwann cells | S16 Pmp22-F2sN Schwann cells, FLuc/NLuc coincidence luminescence, 24 h | Potency, µM (doses to about 57.5 µM), for inactives: top-dose activity change, negative = inhibition, usual class: inhibitors | 43,000 compounds, 2% hits; active = clear falling dose curves in both reporters; inconclusive = both reporters move, but less clearly or upward; inactive = either reporter flat; the % is the NLuc reporter signal; note: potency is the fitted concentration of half-maximal effect; % is set by controls: 0 for no effect and ±100 for the full control effect
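qHTS, 1536-well. Cells seeded, compounds added by pin tool, 24 h 37C. Nano-Glo reagent 1 (lysis/FLuc), 10 min RT, read; Stop&Glo, 10 min RT, read NLuc.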
mTORC1 inh = mTORC1 pathway inhibition measured by phospho-rpS6 | Tsc2-/- p53-/- MEF, phospho-rpS6 immunofluorescence/PI, 24 h | Potency, µM (top dose mostly 38.3 µM), for inactives: at the highest dose activity change, negative = inhibition, hits mostly inhibitors | 44,000 compounds, 0.78% hits;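 note: potency is the fitted concentration of half-maximal effect; plate controls were DMSO for no effect and rapamycin for full effect; nearly all actives have a fitted effect of over 50% in size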
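Plate MEFs (Tsc2-/-, p53-/-, empty vector) in DMEM/10% FBS; after 24 h add compound, incubate 24 h at 37 degree Celsius; fix in PFA/TX-100, block, stain phospho-rpS6 and 10 uM PI; scan at 488 nm; report % positive cells.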
NLuc saturating = NanoLuc enzyme inhibition artifact for PMP22 screen; Potency, µM (top dose mostly 57.5 µM), for inactives: at the top dose activity change, negative = inhibition, hits mostly inhibitors; 690 compounds, 4% hits; Secreted NLuc enzyme (filtered S16 cell medium), Nano-Glo luminescence; AID 1508638; shares compounds with PMP22 txn prim; note: potency is the fitted concentration of half-maximal effect; % is set by controls: 0 for no effect and ±100 for the full control effect
NLuc Km ctr = NanoLuc inhibition at Km substrate, PMP22 artifact check | shares compounds with PMP22 txn prim | secreted NLuc enzyme, coelenterazine luminescence, Km conditions | Potency, µM (series often up to 57.5 µM), for inactives: top-dose activity change, negative = inhibition, usual class: inhibitors | 690 compounds, 5% hits; note: potency is the fitted concentration of half-maximal effect; % is set by controls: 0 for no effect and ±100 for the full control effect
FLuc counter = firefly luciferase enzyme inhibition artifact for PMP22 screen | purified P. pyralis FLuc, luminescence, 10 min | Potency, µM (titrated, usually from 57.5 µM), for inactives: at the top dose activity, negative = inhibition, actives largely listed as inhibitors | 690 tested, under 10 active | shares compounds with PMP22 txn prim; note: % of control where 0% means no effect
Target sequence (P08659 whole entry, looked up): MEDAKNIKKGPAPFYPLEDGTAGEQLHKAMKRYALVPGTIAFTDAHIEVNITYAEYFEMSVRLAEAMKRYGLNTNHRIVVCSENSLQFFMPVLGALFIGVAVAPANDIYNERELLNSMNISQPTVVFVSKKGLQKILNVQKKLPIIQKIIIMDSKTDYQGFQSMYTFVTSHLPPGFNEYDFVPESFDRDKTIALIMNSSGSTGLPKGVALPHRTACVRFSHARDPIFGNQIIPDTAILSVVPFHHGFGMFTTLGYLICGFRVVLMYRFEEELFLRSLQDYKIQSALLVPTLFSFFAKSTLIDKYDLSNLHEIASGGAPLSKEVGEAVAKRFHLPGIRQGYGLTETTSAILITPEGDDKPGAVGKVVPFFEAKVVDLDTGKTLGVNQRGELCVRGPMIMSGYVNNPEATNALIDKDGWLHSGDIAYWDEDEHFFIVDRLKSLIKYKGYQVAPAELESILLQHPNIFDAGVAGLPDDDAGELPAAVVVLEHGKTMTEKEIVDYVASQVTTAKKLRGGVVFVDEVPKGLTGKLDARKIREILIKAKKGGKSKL
S16 viab conf = confirmation of cytotoxicity in S16 Pmp22-F2sN Schwann cells (luciferase reporters placed in the Pmp22 gene). S16 Schwann cells viability, CellTiter-Glo ATP luminescence, 24 h. Potency, µM (doses to about 57.5 µM), for inactives: at the highest dose activity change, negative = viability loss, actives largely listed as cytotoxic. shares compounds with PMP22 txn prim. 690 compounds, 7% hits; note: potency is the fitted concentration of half-maximal effect; % is set by controls: 0 for no effect and ±100 for the full control effect
PMP22 txn cnf = confirmation of modulators of PMP22 gene transcription in S16 cells | shares compounds with PMP22 txn prim | S16 Schwann cells Pmp22-F2sN, dual luciferase, 24 h | Potency, µM (titrated, usually from 57.5 µM), inactives show top-dose activity change, negative = inhibition, usual class: inhibitors | 690 compounds, 22% hits | AID 1508646; active = clear falling dose curves in both reporters; inconclusive = both reporters move, but less clearly or upward; inactive = either reporter flat; the % is the FLuc reporter signal; note: potency is the fitted concentration of half-maximal effect
PMP22 prot conf = rat PMP22 protein level modulation, confirmatory | shares compounds with PMP22 txn prim | 95 tested, under 10 active | Potency, µM (highest dose often 27.9 µM), without a hit: top-dose activity change, negative = inhibition, most hits filed as inhibitors | S16 Schwann cells Pmp22-HiBiT, luminescence, 48 h | AID 1508647
Target sequence (P25094 whole entry, looked up): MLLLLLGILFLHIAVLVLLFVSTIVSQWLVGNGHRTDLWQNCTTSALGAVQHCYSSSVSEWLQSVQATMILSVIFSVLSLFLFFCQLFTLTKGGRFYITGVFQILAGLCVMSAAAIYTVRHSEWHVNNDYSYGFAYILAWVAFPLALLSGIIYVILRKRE
The depositor's hits bear a star. Shown are actives, neighbours in structure and some others; about 3.1% of the full set was active somewhere. Unless noted, calls come from the whole dose curve; as a rule, active = well fitted curve in the direction sought with a large enough effect; inconclusive = small, poorly fitted or top-dose-only effect, or another doubt; inactive = no such curve, though single readings can be large; an effect the other way counts as inactive or inconclusive.

`COC(=O)c1c(SCC(=O)Nc2cc(C)cc(C)c2)[nH]c2ccccc2c1=O` gave p53null 32C kill inconclusive, p53null 39C tox inconclusive, OvCa metastasis inactive, S16 viability -12%, PMP22 txn prim inconclusive and mTORC1 inh -10%.
`COc1ccc(-c2cc(C(=O)Oc3ccc(C)c(C)c3)c3ccccc3n2)cc1` gave p53null 32C kill -17%, p53null 39C tox 2%, OvCa metastasis inactive, S16 viability 0%, PMP22 txn prim -19% and mTORC1 inh 14%.
`Cc1ccc(NC(=O)Cn2c(=O)n(-c3ccc(C)cc3)c(=O)c3ccc(C(=O)NCc4ccccc4Cl)cc32)cc1` gave p53null 32C kill -24%, p53null 39C tox inconclusive, OvCa metastasis inactive, S16 viability inconclusive, PMP22 txn prim 4.5µM*, mTORC1 inh -9%, NLuc saturating -5%, NLuc Km ctr 13%, FLuc counter -2%, S16 viab conf 22µM*, PMP22 txn cnf 5.1µM* and PMP22 prot conf inconclusive.
Cc1ccc(NC(=O)/C(C#N)=C/c2cc(C)n(-c3ccc(Br)cc3)c2C)cc1C was read as p53null 32C kill -1%, p53null 39C tox -2%, OvCa metastasis inconclusive, S16 viability -10%, PMP22 txn prim 12µM*, mTORC1 inh 3%, NLuc saturating 0%, NLuc Km ctr -2%, FLuc counter -2%, S16 viab conf 8% and PMP22 txn cnf inconclusive.
`CC(C)(C)c1nc2c3cc[nH]c(=O)c3c3cc(F)ccc3c2[nH]1` gave OvCa metastasis 5%.
`COc1ccc(Cl)cc1NC(=O)CCS(=O)(=O)c1nc(-c2cccs2)cc(C(F)(F)F)n1` gave p53null 32C kill 14%, p53null 39C tox inconclusive, OvCa metastasis inconclusive, S16 viability inconclusive, PMP22 txn prim 10µM*, mTORC1 inh 1%, NLuc saturating inconclusive, NLuc Km ctr inconclusive, FLuc counter 3%, S16 viab conf inconclusive and PMP22 txn cnf 8.9µM*.
`COc1ccc(OC)c(CCNc2ncnc3onc(C)c23)c1` gave p53null 32C kill -8%, p53null 39C tox -6%, OvCa metastasis -1%, S16 viability -17%, PMP22 txn prim 11µM*, mTORC1 inh inconclusive, NLuc saturating -9%, NLuc Km ctr -4%, FLuc counter inconclusive, S16 viab conf -13% and PMP22 txn cnf -26%.
For CCc1ccccc1Nc1nn2c(=O)c3ccc(C(=O)Nc4cc(C)cc(C)c4)cc3nc2s1 the results were p53null 32C kill 13%, p53null 39C tox -16%, OvCa metastasis 1%, S16 viability 16%, PMP22 txn prim 7.3µM*, mTORC1 inh -10%, NLuc saturating -4%, NLuc Km ctr inconclusive, FLuc counter -3%, S16 viab conf 22µM*, PMP22 txn cnf 12µM* and PMP22 prot conf -8%.
For CNC(=O)c1c(-c2ccc(F)cc2)oc2cc(N(CCO)S(C)(=O)=O)c(C3CC3)cc12 the results were OvCa metastasis -1%.
`Cc1ccccc1C(C(=O)NC1CCCCC1)N(C(=O)Cn1ccnc1C)c1cccc(F)c1` (stereo unspecified) gave OvCa metastasis 4%.
`Cc1ccccc1NC(=O)Cn1c(=O)n(Cc2ccc3c(c2)OCO3)c(=O)c2ccc(C(=O)NC3CCCCC3)cc21` gave p53null 32C kill 11%, p53null 39C tox -1%, OvCa metastasis -1%, S16 viability inconclusive, PMP22 txn prim 11µM*, mTORC1 inh 4%, NLuc saturating -3%, NLuc Km ctr 2%, FLuc counter 7%, S16 viab conf 24µM* and PMP22 txn cnf 15µM*.
`Cc1nnc(N2CCC(C(=O)N3CCCCC3)CC2)c2nn(-c3ccccc3)c(C)c12` gave p53null 32C kill 8%, p53null 39C tox 12%, OvCa metastasis -9%, S16 viability -16%, PMP22 txn prim 5% and mTORC1 inh -8%.
For OC1CCC(Nc2ncc3nc(Nc4c(F)cc(F)cc4F)n([C@@H]4CCOC4)c3n2)CC1 (stereo partly specified) the results were OvCa metastasis 33%.
Screening COc1ccccc1CNc1nc2c(S(=O)(=O)c3ccc(C)c(C)c3)nnn2c2ccc(Cl)cc12 returned p53null 32C kill -5%, p53null 39C tox -1%, OvCa metastasis 5%, S16 viability 2%, PMP22 txn prim 6.3µM*, mTORC1 inh 0%, NLuc saturating -1%, NLuc Km ctr -1%, FLuc counter -2%, S16 viab conf 22µM* and PMP22 txn cnf 7.7µM*.
